Pf Dd2 growth – Plasmodium falciparum Dd2 growth inhibition | P. falciparum Dd2 growth, SYBR Green, 72 h | Potency, µM (series often up to 28.9 µM), for the others: at the top dose activity, negative = inhibition, usual class: inhibitors | 120,000 tested, 4.3% active; active = well fitted inhibition curve with a large enough effect;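 also: plate controls were DMSO vehicle for no effect and reference drug for full effect; nearly all actives have a fitted effect of over 65% in size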
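Readout: SYBR Green fluorescence, 485 nm excitation, 535 nm emission, after ~16 h lysis at 37C. Before that, Dd2-infected red cells (2.5% hematocrit) grew 72 h with compound, 29 uM top final concentration.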
An asterisk follows results filed as active; i = inactive; [ ] = remark or other dose. The sample as a whole holds a higher share of hits than the screen did. Potency is read from the fitted curve at half-maximal effect.

SMILES	Pf Dd2 growth
CCCOc1ccc(C2c3c(oc4ccccc4c3=O)C(=O)N2c2ccc(C)cn2)cc1OCC (centres undefined)	43%
COc1ccc(Cl)cc1-c1ccc2c(c1)C(=O)N1CC[C@H](NC(=O)c3cccs3)[C@H]1C(=O)N2	7.9µM*
Cc1noc([C@@H]2CN(C3CCCC3)C[C@H]2CO)n1	-16%
Cc1ccc(-c2cc3c(n2-c2ccccc2F)CC(C)(C)CC3=O)cc1	-4%
O=C(C1CCCC1)N1CCC2(CC1)C(=O)NCN2Cc1ccc(Cl)cc1	i
Cc1ccc(-n2c3c(c(=O)[nH]c2=O)C(NS(=O)(=O)c2ccc(Cl)cc2)(C(F)(F)F)C(=O)N3)cc1 (centres undefined)	8.9µM*
O=C(NCc1cccnc1Oc1ccccc1)c1ccccn1	1%
CN1C(=O)CCC2(CNC(=O)C3CCC3)CCCC=C12 (centres undefined)	8%
O=C(NCc1cccnc1)c1nc(-c2ccc(Cl)cc2Cl)c2cnccn12	11µM*
CCC(=O)N1CCCC(c2nc(-c3ccccc3)no2)CCNC(=O)CC1 (centres undefined)	31%
O=C1COCC2(CN1Cc1cccc(OC(F)(F)F)c1)CN(c1ccccn1)C2	i
Cc1ccc(CNC(=O)c2c(Nc3ccccc3C)sc(C(=O)c3ccc(F)cc3)c2N)cc1	-17%
COCCn1nc2n(c1=O)CCN(C(=O)c1ccc(OC)cc1OC)CC2	i
O=C(NCCc1ccccn1)c1cccnc1OC1CCNCC1	-11%
N#Cc1ccc(CN2CC(CNC(=O)Nc3ccccc3)C3(C2)CN(c2ccccc2)C3)cc1 (centres undefined)	i
CC[C@H]1CN(Cc2ccc(OC)cc2O)CC[C@H]1CC(=O)N1CCOCC1	7.9µM*
Cc1ccc(NC(=O)NCC2CCN(Cc3cccc(Cl)c3)CC2)cc1Cl	10µM*
CN(C)CCNC(=O)C1(CCO)CC12CCOCC2 (centres undefined)	28%
CCNC(=O)c1ccc(-c2cc(NC3CCCC3)nc3[nH]ccc23)nc1	10µM*
COc1ccc(-n2nc3n(c2=O)CCN(Cc2ccc(F)cc2)C3)cc1	11%
O=C(c1cc(COc2ccc3c(c2)OCO3)[nH]n1)N1CCCC1c1ccccn1 (centres undefined)	-11%
CCOc1cc(-c2nnc(SCC(=O)Nc3ccc(F)c(F)c3)nc2-c2ccc(OC)c(OCC)c2)ccc1OC	15%
Cc1nc(C)c(C(=O)N2CCC(CCOc3ccccc3)C2)s1 (centres undefined)	i
Cn1nccc1C(=O)N1CCC(F)(c2nc(-c3ccccc3)no2)CC1	5%
CCOc1ccc(C(=O)Nc2onc3c2CCCC3)cc1	24%
SMILES	Pf Dd2 growth
CC(C)N[C@H]1C[C@@H](Cc2cc(-c3ccccc3)on2)C1(C)C	-8%[44.1 µM]
c1ccc(O[C@H]2COCCN(c3nc4ccccc4s3)C2)cc1	-4%[44.1 µM]
CC(C)NC(=O)Cc1csc2nc(-c3ccccc3)cn12	40%
CCc1ccc2occ(CC(=O)N(Cc3ccc(N(C)C)cc3)C3CCS(=O)(=O)C3)c2c1 (centres undefined)	-14%
COc1cccc(CNC(=O)[C@@H]2C[C@@H](O)CN2C2CCN(C(=O)c3cccc(OC)c3)CC2)c1	-11%
O=C(C1CCCCC1)N1C[C@@H](CO)[C@H](c2ccncc2)C1	6%
O=C1NC2CCCCC2=C1CC(=O)N1CCOCC1 (centres undefined)	-16%
COCCn1c(SCC(=O)c2ccc(C)cc2)nc2cc(C(=O)NC3CCCC3)ccc2c1=O	20%
COC(=O)c1ccc2nc(C[C@@H]3C[C@@H](C(C)C)[C@H](CN(C)C)C=C3C)[nH]c2c1	13µM*
N#CC1CCN(C(=O)c2nc(-c3ccccc3)c3ccccn23)CC1	i
O=C(c1ccoc1)N1CC[C@@H](c2ccc3ccccc3c2)[C@H](O)C1	-12%
CCCn1c(COc2cccc(C)c2)nc2ccccc21	-26%
COc1ccccc1Nc1c2c(nc3ccc(NC(=O)c4cccc(OC)c4OC)cc13)CCCC2	5.6µM*
COCCOC1CCN(C(=O)c2n[nH]c3ccccc23)CC1	15%
COc1ccc2c(CNCc3ccc(C)o3)c(C(=O)O)n(Cc3ccccc3)c2c1	-16%
CC(=O)NCC(=O)N1CCC(Oc2ccccc2-c2nc(C3CC3)no2)C1 (centres undefined)	26%
COc1ccc(Cn2c(=O)c3ccccc3n3c(-c4cccc(OC)c4OC)nnc23)cc1	i
COCCN1CCCCCC(O)c2cc(C(=O)N3CCOCC3)ccc21 (centres undefined)	14%
Cc1cccc(Cn2c(SCc3ccc(C(=O)NCc4ccccc4F)cc3)nc3cccnc32)c1	-27%
N#Cc1ccc(CN2CCC3(CC2)COCCN3C(=O)OCc2ccccc2)cc1	i
COc1cc(OC)c(OC)cc1CN1CCC(C)(c2noc(C3CCOCC3)n2)CC1	-11%
O=C(CC1CCCC1)N1CCC2(CC1)CC(N(Cc1ccc(F)cc1)C1CC1)CCO2 (centres undefined)	7.9µM*
COc1cccc(C(=O)c2cn(CC(=O)NCc3ccccc3Cl)c3nc(C)ccc3c2=O)c1	-5%
Cc1cccc(CNC(=O)c2c(C)noc2-c2ccc(OC(F)(F)F)cc2)c1	-9%
COc1cccc(CN2CCc3c(cc(C(=O)Nc4cc(OC)cc(OC)c4)n3C)C2)c1	8.9µM*
SMILES	Pf Dd2 growth
CCCCN(CCC(=O)NCc1ccco1)C(=O)c1cc(C)oc1C	-8%
CC1CCN(CCNC(=O)c2ccc(Cn3c(SCc4ccccc4)nc4cccnc43)cc2)CC1	10µM*
COCCN1C(=O)CCC2(C(=O)Nc3cc(OC)cc(OC)c3)CCCC=C12 (centres undefined)	i
Cn1nc2n(c1=O)CCC(NC(=O)c1c(F)cccc1Cl)CC2 (centres undefined)	9%
O=C(c1cccc(Cl)c1)N1CCc2nc(C3CC3)nc(-c3ccc(O)cc3)c2CC1	5µM*
CSc1ccc(/C=C/c2nc3ccccc3c(=O)n2-c2cccc(Cl)c2C)cc1	i
COCCn1c2c(c(=O)n1-c1ccccc1)CCN(C(=O)c1cccc(O)c1)C2	19%[44.1 µM]
O=C(NCc1ccccc1)C1CCN(C(=O)N2CC3CC(C2)[C@H]2CCCC(=O)N2C3)CC1 (some centres undefined)	4%
O=C1CC(c2noc(Cc3ccc(Cl)cc3)n2)CN1C1CCCCC1 (centres undefined)	-18%
CCN1c2cc(C(=O)Nc3ccc(C)cc3)ccc2C(=O)N2CCCCCC21 (centres undefined)	i
O=C(Cc1ccsc1)Nc1cccc(-c2nnc3n2CCCC3)c1	8.9µM*
CCC(CC)n1nc(C)cc1NC(=O)CCCn1cnc2ccccc2c1=O	-3%
NC(=O)[C@@H]1CCCN1C(=O)C1CCN(c2nc(-c3ccccc3)nc3c2CCC3)CC1	-20%
Cc1nncn1C1CCN(S(=O)(=O)c2ccc(C(F)(F)F)cc2)CC1	-13%

Assay outcomes as filed in PubChem.
